Experimental data reported in PubChem BioAssay AID540256 (National Center for Advancing Translational Sciences (NCATS), 2011).
The whole screen tested about 300,000 compounds, of which about 3,700 (1.2%) were called active. Inconclusive results (about 20%) are left out. Calls follow the shape of the full dose curve; tested in HEK293 cells. What follows is part of a selection rich in actives, with near analogues and random picks from the rest. Where a call stands in place of a potency, no number is given.

Experiment: qHTS for Inhibitors of binding or entry into cells for Lassa Virus; also: nearly all actives have a fitted effect of over 50% in size
Conditions: Lassa virus pseudotype entry inhibition, cell reporter; series mostly up to 37.9 µM
Potency is read from the fitted curve at half-maximal effect.

SMILES | Potency
O=C(Nc1nc2ccccc2s1)c1ccc2c(c1)OCO2 | 2.51 µM (active)
CCC/C=C(\CCC)C(NC(=O)Cc1ccccc1)c1ccc(C(=O)OC)cc1 (stereo unspecified) | 6.51 µM (active)
COc1ccc2nc(/N=C(\N)NC(=O)Nc3ccccc3)nc(C)c2c1 | inactive
O=C(CCCn1c(=O)c2cccn2c2cccnc21)NCc1ccc(F)cc1 | inactive
COc1ccc(CS(=O)/C(Cl)=C(/Cl)C(=O)Nc2ccc(OC)nc2)cc1 (stereo unspecified) | 3.98 µM (active)
CC1CCN(C(=O)CCc2nnc3ccc(NCc4ccco4)nn23)CC1 | inactive
COc1ccc(C(=O)C(C)OC(=O)c2cccc(S(=O)(=O)Nc3c(C)n(C)n(-c4ccccc4)c3=O)c2)cc1 (stereo unspecified) | inactive
Cn1cc([N+](=O)[O-])c(C(=O)Nc2cnn(Cc3ccc(F)cc3)c2)n1 | inactive
COC(=O)c1ccccc1NC(=O)C(Cc1ccccc1)N1Cc2ccccc2C1=O (stereo unspecified) | inactive
O=C(NCCc1ccccc1)c1c[nH]c2ccc(F)cc2c1=O | inactive
Cc1cc(S(=O)(=O)N2CCOCC2)ccc1OCC(=O)N1CCOCC1 | inactive
COCCn1c(SC(C)C(=O)NC2CC2)nnc1-c1cccc(C)c1 (stereo unspecified) | inactive
Cc1ccc(S(=O)(=O)Nc2ccc(F)c(S(=O)(=O)N3CCOCC3)c2)cc1 | inactive
COc1ccc(N2CCN(CCNC(=O)Nc3cc(Cl)ccc3Cl)CC2)cc1 | inactive
COc1ccc(C(C(=O)NC2CCCCC2)N(C(=O)c2snc(C(N)=O)c2N)c2ccccc2OC)cc1 (stereo unspecified) | 10 µM (active)
COc1ccc(N(CC(=O)Nc2cc(OC)cc(OC)c2)S(=O)(=O)c2c(C)n[nH]c2C)cc1 | inactive
NC(=O)c1nsc(C(=O)N(CCCN2CCOCC2)C(C(=O)NC2CCCCC2)c2ccc(Cl)cc2)c1N (stereo unspecified) | inactive
O=C(c1ccc(F)cc1)c1c[nH]c(C(=O)NCc2cccnc2)c1 | inactive
Cc1cc(C)nc(N/N=C/c2c(CO)cnc(C)c2O)n1 | inactive
Cc1c(C)c2c(OCC(=O)NCCCO)cc3c(c2oc1=O)CCC(C)(C)O3 | inactive
CCC1(C)Cc2c(sc3[nH]c(=S)n(Cc4ccccc4)c(=O)c23)CO1 (stereo unspecified) | 5.62 µM (active)
O=c1[nH]c2c(c(=O)n1-c1ccccc1)CCO2 | inactive
COC(=O)c1ccc(NS(=O)(=O)c2cc3c4c(c2)C(C)C(=O)N4CCC3)cc1 (stereo unspecified) | inactive
O=C(CCNC(=O)c1ccccc1Cl)NN=Cc1ccco1 | inactive
Cc1cc(C)c(NC(=O)CN2C(=O)c3cccnc3Oc3ccc(Cl)cc32)c(C)c1 | inactive
S=C(Nc1cccc(Br)c1)N1CCn2cccc2C1c1cccnc1 (stereo unspecified) | 7.94 µM (active)

SMILES | Potency
CCOc1ccc(-n2c(SCC(=O)Nc3cc(C(=O)O)ccc3Cl)nc3ccccc3c2=O)cc1 | inactive
CC(=O)c1ccc(OC(NC(=O)Cc2ccccc2)C(Cl)(Cl)Cl)cc1 (stereo unspecified) | inactive
C=CCn1c(=N)n(CC(O)COc2ccc(OC)cc2)c2ccccc21 (stereo unspecified) | inactive
NC(=S)N/N=C/c1ccc([N+](=O)[O-])cc1 | inactive
O=C(COc1ccccc1Cl)Nc1ccc2nc(SCC(=O)N3CCCC3)sc2c1 | inactive
C/C(=N\NC(=O)Cc1ccc(Br)cc1)c1cccnc1 | inactive
CCn1c(SCC(=O)Nc2ccc(Br)cc2)nc2sc3c(c2c1=O)CCN(C)C3 | inactive
CCOc1nc(-c2ccc(OC)cc2)ccc1-c1noc(-c2cc(OC)c(OC)c(OC)c2)n1 | inactive
Cc1cc(=O)[nH]c(N/N=C/c2c(C)nn(-c3ccccc3Cl)c2Cl)n1 | 11.2 µM (active)
CN(O)C(=S)c1ccccc1 | 6.31 µM (active)
O=C(CCC(=O)c1cccs1)NCc1ccccc1 | inactive
CC(C)(CO)CNC(=O)c1ccc2[nH]c(O)c(N=Nc3ccc(S(N)(=O)=O)cc3)c2c1 | 1.58 µM (active)
COc1ccc(-c2csc3ncnc(N4CCN(S(=O)(=O)c5ccccc5C#N)CC4)c23)cc1 | inactive
CS(=O)(=O)Nc1ccc(C2=NN(S(C)(=O)=O)C(c3cccs3)C2)cc1 (stereo unspecified) | inactive
COc1ccc(C(=O)NCC(c2ccco2)N2CCc3ccccc32)cc1OC (stereo unspecified) | inactive
COc1cc(NC(=O)c2ccccc2NS(=O)(=O)c2ccc(Cl)s2)cc(OC)c1 | 11.2 µM (active)
CCOC(=O)CSc1nc2sc3c(c2c(=O)[nH]1)CC(C)(C)OC3 | inactive
O=C(CSC(=S)N1CCOCC1)c1ccccc1 | 14.6 µM (active)
CC(C)(C)c1ccc(Oc2ccc(N)cc2)cc1 | 0.651 µM (active)
O=C(COc1cccnc1[N+](=O)[O-])Nc1ccc(Cl)cc1F | inactive
COc1ccc(COC(=O)N/N=C(\C)CC(=O)Nc2ccc(Cl)cc2)cc1 | 0.141 µM (active)
CCn1cc(C(=O)NCc2ccccc2)c(=O)c2cc(S(=O)(=O)N3CCCCC3)ccc21 | inactive
O=C(NCCN1CCN(Cc2ccccc2)CC1)c1cc2c(=O)[nH]c3ccccc3c2s1 | inactive
Cc1cc(C)c2nc(-c3ccco3)cc(C(=O)O)c2c1 | inactive
Brc1ccc(-c2csc(N/N=C/c3ccc4c(c3)OCO4)n2)cc1 | inactive
O=C(NC1CC(=O)N(c2ccccc2)C1)c1ccco1 (stereo unspecified) | inactive

SMILES | Potency
CCc1cc(C(N)=O)c(NC(=O)c2ccc(OC)cc2)s1 | inactive
N#Cc1ccccc1S(=O)(=O)N1CCN(C(=O)c2cc(-c3ccccc3)nn2-c2ccccc2)CC1 | inactive
CC(=O)/C(=N\Nc1ccc(Cl)cc1Cl)Sc1cccc2cccnc12 | 11.2 µM (active)
COc1ccc2nc(N3C(=O)C(O)=C(C(=O)c4ccco4)C3c3ccco3)sc2c1 (stereo unspecified) | inactive
O=C(c1cc(C(=O)N2CCN(c3ccc(F)cc3)CC2)cc([N+](=O)[O-])c1)N1CCN(c2ccc(F)cc2)CC1 | inactive
Cc1ccc2c(c1)C1CN(C)CCC1N2S(=O)(=O)c1cccc(F)c1 (stereo unspecified) | inactive
Cc1ccc(C(=O)NC(C)c2ccccc2)cc1Br (stereo unspecified) | 11.6 µM (active)
Cc1ccc(CSCC(=O)N(C)CC(=O)Nc2cccc(F)c2)cc1 | inactive
Cc1ccc2oc(=O)c3cnn(CC(=O)N4CCN(c5cccc(Cl)c5)CC4)c3c2c1 | inactive
COc1ccc(C(=O)NCCc2ccc(S(N)(=O)=O)cc2)cc1OC | inactive
Cn1c(N)c(C(=O)COC(=O)c2cccc(S(=O)(=O)N3CCOCC3)c2)c(=O)n(C)c1=O | inactive
Cc1ccc(OCC(=O)NNC(=S)NCc2ccccc2)cc1 | inactive
Cn1c(=O)[nH]c2c(c(C(=O)O)nn2C)c1=O | inactive
c1ccc2c(c1)OC1OC2Oc2ccccc21 | inactive
C/C(CC(=O)Nc1ccc(Cl)cc1)=N\NC(=O)C(=O)NCCO | inactive
CCOC(=O)Nc1ccc(NC(=O)OCC)cc1 | inactive
CN(C)S(=O)(=O)c1cccc(NC(=O)COC(=O)c2cc(=O)[nH]c(=O)[nH]2)c1 | inactive
Cc1ccc(NC(=O)c2ccc3[nH]c(C)cc(=O)c3c2)c(C)c1 | inactive
O=C(NC1CC1)c1ccc(-c2ccccc2)cc1 | inactive
O=C(O)c1ccc(N/N=C/c2cn(-c3ccccc3)nc2-c2cccs2)cc1 | 5.01 µM (active)
CN(N)c1nc(N2CCCC2)nc(N2CCCC2)n1 | inactive
CC(=O)c1ccc(S(=O)(=O)NC2CC(=O)N(c3ccc4c(c3)OCCO4)C2)cc1 (stereo unspecified) | inactive
CC(Nc1nc(C(F)(F)F)nc2ccccc12)c1cccs1 (stereo unspecified) | inactive
COc1ccccc1NC(=O)Nc1nc(CC(=O)Nc2ccccc2F)cs1 | inactive
Cc1cc(Cl)nc(NC(=O)Nc2cccc(Cl)c2)n1 | inactive
CCOc1ccccc1CNC(=O)c1cnc2c(-c3ccc(OCC)c(OCC)c3)c(C)nn2c1C | inactive

SMILES | Potency
Cc1ccc2nc(CNC(=O)c3ccccc3)[nH]c2c1 | inactive
CCN(C(=O)CSc1cccc[n+]1[O-])c1ccccc1 | inactive
O=C(COc1ccccc1[N+](=O)[O-])N/N=C/c1ccc[nH]1 | inactive
CCN(CC)S(=O)(=O)c1ccc(N(C)CCc2ccc(OC)c(OC)c2)nc1 | inactive
O=C(Cc1ccc([N+](=O)[O-])cc1)NCCc1ccc2c(c1)OCO2 | inactive
Cc1nc(C)c(C(=O)N(c2ccc(C)c(C)c2)C(C(=O)NCc2ccco2)c2ccccc2)s1 (stereo unspecified) | 4.61 µM (active)
Cc1noc(COc2ccccc2OCC(O)CNC(C)(C)C)n1 (stereo unspecified) | inactive
CC(C)(C)C(=O)COC(=O)c1cc(S(=O)(=O)N2CCCCC2)ccc1N1CCOCC1 | inactive
Cc1cccc(C(=O)N[C@H](C(=O)NCc2cccs2)C(C)C)c1 | inactive
Cc1cc2occ(CC(=O)NNC(=O)c3ccccc3F)c2cc1C | inactive
COc1ccc(CC(=O)NC(C)c2ccc(Cl)c(Cl)c2)cc1S(=O)(=O)N1CCOCC1 (stereo unspecified) | inactive
CC(=O)Nc1cccc(NC(=O)c2c(-c3ccccc3)noc2C)c1 | inactive
CC(=NNC(=S)N1CCCCCC1)c1ccccn1 | 0.316 µM (active)
CCc1cccc(NC(=O)CN(C)S(=O)(=O)c2ccc3[nH]c4c(c3c2)CCCC4)c1 | inactive
O=C(Nc1ccc(O)cc1)c1ccc(NC(=O)c2ccco2)cc1 | inactive
CN(c1cccc(NC(=O)Nc2ccc(Cl)cc2)c1)S(C)(=O)=O | inactive
COc1ccc(-c2cc(C(=O)N(C)Cc3ccccc3)c3ccccc3n2)cc1 | 10 µM (active)
O=C(Nc1c[nH]c(=O)[nH]c1=O)OCc1ccccc1 | inactive
COc1ccc(Nc2nc(-c3ccccc3)cs2)cc1 | 20.6 µM (active)
Cc1cc(C2=NNC(=Nc3ccc(S(=O)(=O)N4CCOCC4)cc3)SC2)c(C)n1CC1CCCO1 (stereo unspecified) | inactive
O=C(CCCCCCCC(=O)N1CCCCC1)N1CCCCC1 | inactive
Cc1ccc(C)c(NC(=O)CN(C)C(=O)COc2ccc3ccccc3c2)c1 | inactive
CC(C)c1ccc(NC(=O)c2ccc(Cn3nc(N4CCN(c5ccccc5)CC4)ccc3=O)o2)cc1 | inactive
